Measurements from the supplement of paper PMC9950053.
Where a name gives a salt, the structure may show the parent alone.

These molecules were tested on Danio rerio larvae (5 dpf) (assay: combined optomotor response (time in upper well half, down vs up moving lines, periods 7-14) minus DMSO control (percentage points); higher = stronger optomotor response than DMSO larvae). Settings: 10 µM; exposure time: 3 h pre-incubation + 3 h imaging.
Description: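 Wild-type 5 dpf zebrafish larvae (n=48 per drug, 96-well plates, 28.5 °C) were exposed to Tocris FDA-approved library compounds at 10 µM (0.1% DMSO) for 3 h before and 3 h during imaging. Images were taken every 6 s during visual and acoustic stimuli, and larvae were tracked with Z-LaP Tracker. Each measure is the treated-group mean minus the DMSO control mean (n=844), in percentage points. This mapping covers compounds with 5-character plate codes.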

Row | Structure (SMILES) | combined optomotor response
1 | COc1ccc(C(CN(C)C)C2(O)CCCCC2)cc1 (stereo unspecified) [Venlafaxine hydrochloride] | -1.24
